Compounds with a hit are over-represented: about 8.9% of the library has one in this group of screens.
IMPase Li inh – cell-permeable IMPase inhibitors with lithium potentiation | CHO-M1 cells, IP1 TR-FRET (IP-One), carbachol + lithium | Potency, µM (titrated, usually from 59.4 µM), inactives show top-dose activity, negative = IMPase inhibition, usual class: inhibitors | 0.35% of 210,000 active | AID 1457;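 further: IP1 builds up when IMPase is blocked and the TR-FRET signal falls; potency means the concentration at half of the fitted maximal effect; plate controls were basal vehicle for no effect and high inhibitor control for full effect; nearly all actives have a fitted effect of over 50% in size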
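Steps: plate 2000 CHO-M1 cells per well and culture 16–30 h; add compound and lithium; incubate 30 min, 37C; add d2-IP1 tracer and Eu cryptate anti-IP1 antibody in lysis buffer; read after 10 min at room temperature.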
NPSR antagonist – blocks cAMP signaling of the human neuropeptide S receptor; 1% of 220,000 active; Potency, µM (top dose mostly 38.3 µM), for inactives: top-dose activity change, negative = inhibition, hits mostly inhibitors; CHO-NPSR cells, cAMP TR-FRET, antagonist mode; Q6W5P4; further: potency means the concentration at half of the fitted maximal effect; nearly all actives have a fitted effect of over 50% in size
Target sequence (Q6W5P4 whole entry, looked up): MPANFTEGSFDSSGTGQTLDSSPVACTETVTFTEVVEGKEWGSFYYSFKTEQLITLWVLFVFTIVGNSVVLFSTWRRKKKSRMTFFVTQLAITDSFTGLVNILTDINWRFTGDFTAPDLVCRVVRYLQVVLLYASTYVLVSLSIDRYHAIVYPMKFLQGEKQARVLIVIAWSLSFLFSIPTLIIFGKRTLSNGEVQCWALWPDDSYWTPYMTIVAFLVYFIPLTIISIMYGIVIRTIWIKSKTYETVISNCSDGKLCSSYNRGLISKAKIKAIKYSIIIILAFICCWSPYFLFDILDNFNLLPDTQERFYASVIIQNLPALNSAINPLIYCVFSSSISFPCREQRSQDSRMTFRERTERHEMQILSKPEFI
IMPase inh – membrane-permeable compound that blocks inositol monophosphatase. P97697. CHO-M1 cells, IP1 accumulation, HTRF TR-FRET ratio. inhibition (IP1 accumulation), % at 46.1 µM. 120,000 tested, under 10 active; active means well fitted curve in the direction sought with a large enough effect in the signal ratio, not every such curve was filed as active; inconclusive means small, poorly fitted or top-dose-only effect, or a change in a side signal; inactive means no such curve, though single readings can be large or run the other way; the % refers to the signal ratio;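 further: cells stimulated with carbachol in lithium chloride buffer; plate controls were DMSO basal wells for no effect and reference inhibitor wells for full effect; higher means more IMPase inhibition seen as more IP1 and lower FRET ratio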
Target sequence (P97697 whole entry, looked up): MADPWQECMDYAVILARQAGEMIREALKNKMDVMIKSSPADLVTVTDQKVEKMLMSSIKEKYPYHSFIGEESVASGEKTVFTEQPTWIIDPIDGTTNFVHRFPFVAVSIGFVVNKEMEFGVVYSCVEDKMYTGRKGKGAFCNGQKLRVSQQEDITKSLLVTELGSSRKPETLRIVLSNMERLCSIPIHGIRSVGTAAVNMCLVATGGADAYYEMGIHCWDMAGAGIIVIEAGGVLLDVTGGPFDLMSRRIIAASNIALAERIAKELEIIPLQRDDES
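Cellular IMPase inhibition is scored as a rise in cytosolic IP1, detected by competitive TR-FRET between d2-labelled IP1 and a europium anti-IP1 antibody. M1-expressing CHO cells were stimulated with carbachol for 30 min at 37C, with lithium (50 mM LiCl) present in the buffer.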
ALDH1A1 block – inhibitors of human aldehyde dehydrogenase 1A1 | P00352 | Purified ALDH1A1, NADH fluorescence, propionaldehyde substrate | Potency, µM (doses to about 75.3 µM), for inactives: top-dose activity, negative = inhibition, actives largely listed as inhibitors | 7.3% of 220,000 active | AID 1030; active means well fitted inhibition curve with a large enough effect, not every such curve was filed as active; inconclusive means small, poorly fitted or top-dose-only effect, or another doubt; inactive means no such curve, though single readings can be large or run the other way;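 further: potency means the concentration at half of the fitted maximal effect; plate controls were no enzyme wells and a reference inhibitor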
HPGD block – blocks human HPGD enzyme activity. Potency, µM, without a hit: at the highest dose activity change, negative = inhibition, hits mostly inhibitors. AID 894. 4.3% of 150,000 active. P15428. purified HPGD, NADH fluorescence kinetic, PGE2 substrate; active means well fitted inhibition curve with a large enough effect, not every such curve was filed as active; inconclusive means small, poorly fitted or top-dose-only effect, or another doubt; inactive means no such curve, though single readings can be large or run the other way; further: potency means the concentration at half of the fitted maximal effect
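20 nM HPGD preincubated 15 min at room temperature with compound in 50 mM Tris-HCl pH 8, 0.01% Tween 20. Started with 1 mM NAD+ and 30 uM prostaglandin E2; NADH fluorescence (360/450 nm) read 5 times over 30-s intervals, last minus first.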
ALOX12 inhib – inhibitors of human 12-lipoxygenase (ALOX12) | purified 12-hLO, xylenol orange hydroperoxide absorbance | Potency, µM (series often up to 57.1 µM), for inactives: at the highest dose activity change, negative = inhibition, usual class: inhibitors | 0.12% of 150,000 active | AID 1452; further: potency means the concentration at half of the fitted maximal effect; nearly all actives have a fitted effect of over 55% in size
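Hydroperoxide output read as Fe(III)-xylenol orange absorbance, 573-to-405 nm ratio, after 30 min reaction with 40 uM arachidonic acid. Enzyme: 150 nM purified human 12hLO, 15 min compound preincubation; 25 mM Hepes pH 7.0, room temperature.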
Starred values were filed as active, the others as inactive; u = inconclusive; x = no result given; [ ] = another dose, or the depositor's remark. Unless noted, the call rests on the fitted dose curve; in most records, active means well fitted curve in the direction sought with a large enough effect; inconclusive means small, poorly fitted or top-dose-only effect, or another doubt; inactive means no such curve, though single readings can be large; an effect the other way counts as inactive or inconclusive. Unless noted, on the % scale 0 is the no-effect control and ±100 the full control effect.

SMILES	IMPase Li inh	NPSR antagonist	IMPase inh	ALDH1A1 block	HPGD block	ALOX12 inhib
Cc1c(C(=O)N2CCCCC2)nnn1-c1nonc1N	18%[38.3 µM]	5%[46.1 µM]	3	7.9µM*	16µM*	1%
Cc1ccc2nc(N3C(=O)C(O)=C(C(=O)c4cc5ccccc5o4)C3c3cccs3)sc2c1 (centres undefined)	-25%[38.3 µM]	2%[46.1 µM]	u	20µM*	-28%	u
S=c1[nH]ncn1/N=C/c1ccc(Br)cc1	-14%[38.3 µM]	u	9	32µM*	22µM*	-14%
CC(C)(CN1CCN(Cc2ccccc2)CC1)NS(=O)(=O)c1ccc(Cl)cc1	x	-17%	x	x	x	x
CCOC(=O)c1sc(=S)n(-c2ccccc2Cl)c1C	x	45%	x	u	x	x
C(#CC1C=CC2OC(c3ccccc3)OCC2O1)c1ccccc1 (centres undefined)	x	x	x	15%[13.5 µM]	x	x
CSc1ccc(C(=S)N2CCN(C)CC2)cc1	8%	-4%[46.1 µM]	-1	32µM*	28µM*	-2%
COc1ccc(N2C(=O)C3C4C=CC(CC4)C3C2=O)c([N+](=O)[O-])c1 (centres undefined)	-5%[38.3 µM]	-11%[46.1 µM]	-16	u	-20%	-3%
CCOC(=O)c1c(NC(=O)CSc2nnc(Cc3ccccc3)o2)sc(C)c1C	16%	-21%[46.1 µM]	14	16µM*	-21%	-2%
O=c1[nH]c2cc(Cl)c(Cl)cc2[nH]c1=O	-15%	-6%[46.1 µM]	-14	-7%	u	-1%
Cc1cccc(C(OC(=O)c2ccco2)C(=O)NCc2ccccc2)n1 (centres undefined)	-7%	0%[46.1 µM]	x	-9%	-13%	-3%
O=C(CSc1ncnc2c1oc1ccccc12)N1CCCc2ccccc21	6%	-25%[46.1 µM]	0	u	-19%	1%
Cc1ccc(C(=O)CNc2ccccc2C)cc1	5%	13%	x	11µM*	-10%	-3%
Cn1c(N)c(N=Nc2ccc(S(N)(=O)=O)cc2)c(=O)n(C)c1=O	13%	4%	x	10%[13.5 µM]	-8%	4%[11.4 µM]
Cc1oc(-c2cccs2)nc1CS(=O)CC(=O)NCCc1ccccc1 (centres undefined)	-23%[38.3 µM]	-9%[46.1 µM]	0	u	32µM*	-6%
Cc1csc2nc(CNC(=O)C3CCCCC3)cn12	21%[38.3 µM]	4%[46.1 µM]	-4	3%	16µM*	1%
Cc1ccc(N2C(=O)[C@@H]3C(C(=O)C(c4ccccc4)c4ccccc4)=NN[C@@H]3C2=O)cc1	-9%	-36%	-10	22µM*	-14%	-5%
COc1ccc(CCNC(=O)c2ccc3nc(-c4ccco4)c(-c4ccco4)nc3c2)cc1OC	28%[38.3 µM]	u	u	0.32µM*	u	-24%
O=C(CSc1ccc2c(c1)OCCO2)NCc1ccccc1	-2%	3%	x	-10%	x	x
CCn1nnnc1SCC(=O)N1CCCc2ccccc21	14%	22%[46.1 µM]	7	3.5µM*	-10%	3%
O=C(c1cccc(S(=O)(=O)N2CCc3ccccc32)c1)N1CCN(c2ccccn2)CC1	27%	-27%	x	13µM*	x	x
O=C(NC(=S)Nc1ccc(C(=O)N2CCOCC2)cc1)c1ccc([N+](=O)[O-])cc1	4%[38.3 µM]	-10%[46.1 µM]	-5	10µM*	0.71µM*	-6%
CCC(=O)OC1c2ccccc2C(=O)N1Cc1ccccc1 (centres undefined)	0%[38.3 µM]	-1%[46.1 µM]	5	-8%	-11%	0%
Cc1cccc(Nc2ncnc3c2cnn3Cc2ccccc2)c1	4%	-11%	x	22µM*	x	x
CC(C)(C)C(=O)NC(NC(=S)Nc1sc2c(c1C#N)CCCC2)C(Cl)(Cl)Cl (centres undefined)	10%[38.3 µM]	u	u	6.3µM*	u	u
SMILES	IMPase Li inh	NPSR antagonist	IMPase inh	ALDH1A1 block	HPGD block	ALOX12 inhib
CCN(CC)S(=O)(=O)c1ccc(N2CCOCC2)c(NC(=O)c2cc(-c3ccccn3)nc3ccccc23)c1	-3%	-5%	x	3.5µM*	x	x
Cc1cccc(OCC(=O)N/N=C\C=C\c2ccc3c(c2)OCO3)c1C	5%[38.3 µM]	-11%[46.1 µM]	6	16%	-10%	-6%
Nc1nnc(SCC(=O)Nc2ccccc2C(F)(F)F)s1	x	x	-4	x	x	x
COc1ccc(NC(=O)C2CCN(C(=O)c3ccc(OC)cc3)CC2)cc1	34%[38.3 µM]	-2%[46.1 µM]	5	-4%	-10%	13%
CCOc1ccc(Br)cc1S(=O)(=O)Nc1ccc(C(=O)Nc2ccccc2OC)cc1	0%	-33%	x	16µM*	-29%	-2%
COc1ccc(Cc2nnc(SCC(=O)N3CCc4ccccc4C3)o2)cc1	x	-6%[46.1 µM]	10	13µM*	x	1%
CCOc1ccccc1NC1=CC(=O)CC(c2ccccc2)C1 (centres undefined)	-6%[38.3 µM]	1.3µM*	1	-10%	-11%	2%
Cc1cccc(N(Cc2ccccc2)C(=O)CCl)c1	11%	-36%	x	0.28µM*	x	x
Cc1cc(Nc2ccccc2)n(-c2cccc(Cl)c2)n1	46%[38.3 µM]	-9%[46.1 µM]	8	u	28µM*	-4%
Nc1ccccc1C(=O)N=Nc1[nH]c(N)c2ccccc12	1%	-10%	x	5%	-12%	5%
CCc1ccc(N2CC(C(=O)Nc3nnc(CC)s3)CC2=O)cc1 (centres undefined)	-6%[38.3 µM]	u	1	7%	-8%	9%
COC(=O)/C(=N/Nc1ccccc1C)Sc1nnc(C(O)c2ccccc2)n1-c1ccccc1 (centres undefined)	-19%	7%	x	-5%	32µM*	-3%
CCC1=NN2C(=N)/C(=C\c3ccc(SCc4ccco4)o3)C(=O)N=C2S1	-15%[38.3 µM]	-9%[46.1 µM]	2	-11%	-23%	-7%
CC(=O)Nc1ccc(S(=O)(=O)Nc2nc3ccccc3nc2N2CCCCCC2)cc1	-6%[38.3 µM]	-29%[46.1 µM]	2	7.1µM*	-11%	-11%
COc1ccc(-n2c(=S)[nH]c3cc(C(=O)NCc4ccco4)ccc3c2=O)c(OC)c1	16%[38.3 µM]	-24%[46.1 µM]	4	0.32µM*	-30%	-16%
COc1ccccc1N1CCN(C(=O)Cn2nc3n(C)c4ccccc4n3c(=O)c2=O)CC1	4%	-14%	x	7%	x	x
CN(C)c1ncc2nc(-c3cc(F)cc(F)c3)c(=O)n(C)c2n1	-2%	x	x	u	x	x
CCCCNC(=O)C(c1ccc(OCC(=O)OC)c(C(=O)OC)c1)N(CCc1ccccc1)C(=O)CCCCCN1C(=O)NC(c2ccc(-c3ccccc3)cc2)C(C(=O)OCc2ccccc2)=C1C (centres undefined)	-9%	5%	x	3%	-8%	-7%
COc1ccccc1Nc1nc(-c2cccs2)cs1	5%[38.3 µM]	2%[46.1 µM]	7	4µM*	-29%	-18%
COc1ccc(C(=O)c2sc(Nc3cccc(OC)c3)c(C(=O)Nc3cccc(C)c3C)c2N)cc1	13%[38.3 µM]	-13%[46.1 µM]	5	-2%	-27%	-22%
O=C(c1ccc(-n2cccc2)cc1)N1CCCCC1	7%	5%	x	32µM*	x	x
Cc1cc(O)c(-c2cc(O)c(C)cc2O)cc1O	39%	u	x	u	u	u
CCNc1nc(NC(C)C)nc(Oc2ccc(OCCOc3ccc(C)cc3)nn2)n1	-4%[38.3 µM]	-30%[46.1 µM]	3	-3%	-8%	0%
